Where “and” joins values, the source holds several entries; their conditions need not be identical. Equal values may be shown once. Out of some 5,500 compounds screened, about 2,000 (36%) were called active. Not shown: some 18% with an inconclusive outcome. The list shows a part of the results. Unmarked numbers belong to inactive results. No stated cut-off is given here; in the data, active means normalized growth mostly below about 0.91 (no sharp cut-off); inconclusive means no clear call, values can overlap the other calls; inactive means mostly above about 0.92.
Test: chemical genetic growth profiling, strain panel (AID 1159580);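 further: tested at 20 µM; growth read once vehicle control cultures reached saturation at 30 °C; 1 = growth at the plate median or of vehicle wells; lower values mean less growth of the strain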
Details: S. cerevisiae deletion strains, growth OD

Compound: c1ccc(CC2=NCCN2)cc1
- normalized growth (locus YAL013W, strain DEP1, active compounds read low): 1.01
- normalized growth (locus YAL021C, strain ccr4, active compounds read low): 1.01
- normalized growth (locus YAL026C, strain drs2, active compounds read low): 1.03
- normalized growth (locus YAL030W, strain snc1, active compounds read low): 1.01
- normalized growth (locus YBL061C, strain skt5, active compounds read low): 1.01
- normalized growth (locus YBR009C, strain hhf1, active compounds read low): 0.998
- normalized growth (locus YBR021W, strain FUR4, active compounds read low): 0.861
- normalized growth (locus YBR023C, strain chs3, active compounds read low): 1.01
- normalized growth (locus YBR171W, strain sec66, active compounds read low): 1.03
- normalized growth (locus YBR229C, strain ROT2, active compounds read low): 0.983
- normalized growth (locus YBR231C, strain swc5, active compounds read low): 1.01
- normalized growth (locus YBR279W, strain paf1, active compounds read low): 1.01
- normalized growth (locus YCL011C, strain gbp2, active compounds read low): 1.02
- normalized growth (locus YCL016C, strain dcc1, active compounds read low): 1
- normalized growth (locus YCL029C, strain bik1, active compounds read low): 0.887 (active)
- normalized growth (locus YCL061C, strain MRC1, active compounds read low): 1.02
- normalized growth (locus YCL069W, strain vba3, active compounds read low): 1.03
- normalized growth (locus YCR088W, strain abp1, active compounds read low): 1.01
- normalized growth (locus YDL005C, strain med2, active compounds read low): 1.02
- normalized growth (locus YDL035C, strain GPR1, active compounds read low): 0.963
- normalized growth (locus YDL040C, strain nat1, active compounds read low): 1
- normalized growth (locus YDL074C, strain BRE1, active compounds read low): 1
- normalized growth (locus YDL101C, strain DUN1, active compounds read low): 0.987
- normalized growth (locus YDL134C, strain PPH21, active compounds read low): 0.99
- normalized growth (locus YDL185W, strain tfp1, active compounds read low): 0.816 (active)
- normalized growth (locus YDL192W, strain arf1, active compounds read low): 0.952
- normalized growth (locus YDR001C, strain nth1, active compounds read low): 1.01
- normalized growth (locus YDR069C, strain doa4, active compounds read low): 1
- normalized growth (locus YDR101C, strain arx1, active compounds read low): 0.903 (active)
- normalized growth (locus YDR137W, strain rgp1, active compounds read low): 1.03
- normalized growth (locus YDR150W, strain NUM1, active compounds read low): 0.983
- normalized growth (locus YDR159W, strain sac3, active compounds read low): 0.977
- normalized growth (locus YDR162C, strain NBP2, active compounds read low): 0.967
- normalized growth (locus YDR195W, strain ref2): 1.02
- normalized growth (locus YDR297W, strain sur2, active compounds read low): 1.01
- normalized growth (locus YDR318W, strain mcm21, active compounds read low): 0.893 (active)
- normalized growth (locus YDR334W, strain swr1, active compounds read low): 1.02
- normalized growth (locus YDR335W, strain msn5, active compounds read low): 1
- normalized growth (locus YDR388W, active compounds read low): 0.923 (active)
- normalized growth (locus YDR392W, strain spt3, active compounds read low): 0.933
- normalized growth (locus YDR502C, strain sam2, active compounds read low): 0.91 (active)
- normalized growth (locus YEL003W, strain gim4, active compounds read low): 1.01
- normalized growth (locus YEL037C, strain rad23, active compounds read low): 1.02
- normalized growth (locus YEL061C, strain CIN8 (second series), active compounds read low): 1.01
- normalized growth (locus YEL061C, strain CIN8, active compounds read low): 0.987
- normalized growth (locus YER015W, strain faa2, active compounds read low): 1.01
- normalized growth (locus YER016W, strain bim1, active compounds read low): 1.04
- normalized growth (locus YER110C, active compounds read low): 0.929
- normalized growth (locus YER111C, strain swi4, active compounds read low): 1.02
- normalized growth (locus YER155C, strain BEM2 (second series), active compounds read low): 1.02
- normalized growth (locus YER155C, strain BEM2, active compounds read low): 0.891 (active)
- normalized growth (locus YER167W, strain BCK2, active compounds read low): 0.939
- normalized growth (locus YFR010W, strain ubp6, active compounds read low): 1.01
- normalized growth (locus YGL078C, strain dbp3, active compounds read low): 0.806 (active)
- normalized growth (locus YGL086W, strain mad1, active compounds read low): 0.955
- normalized growth (locus YGL167C, strain pmr1, active compounds read low): 1.02
- normalized growth (locus YGL173C, strain kem1, active compounds read low): 0.998
- normalized growth (locus YGL227W, strain vid30, active compounds read low): 1.03
- normalized growth (locus YGL240W, strain doc1, active compounds read low): 0.97
- normalized growth (locus YGL248W, strain PDE1, active compounds read low): 0.996
- normalized growth (locus YGL253W, strain hxk2, active compounds read low): 1.01
- normalized growth (locus YGR078C, strain PAC10, active compounds read low): 0.988
- normalized growth (locus YGR135W, strain pre9, active compounds read low): 0.937
- normalized growth (locus YGR229C, strain SMI1, active compounds read low): 1.01
- normalized growth (locus YGR252W, strain gcn5, active compounds read low): 0.898
- normalized growth (locus YHR013C, strain ard1, active compounds read low): 1.02
- normalized growth (locus YHR027C, strain rpn1, active compounds read low): 1.02
- normalized growth (locus YHR030C, strain SLT2, active compounds read low): 0.976 and 0.967
- normalized growth (locus YHR079C, strain IRE1 (second series), active compounds read low): 0.865 (active)
- normalized growth (locus YHR079C, strain IRE1, active compounds read low): 0.961
- normalized growth (locus YHR094C, strain hxt1, active compounds read low): 0.9 (active)
- normalized growth (locus YHR129C, strain ARP1, active compounds read low): 0.958
- normalized growth (locus YHR142W, strain chs7, active compounds read low): 1.02
- normalized growth (locus YHR200W, strain rpn10, active compounds read low): 0.91 (active)
- normalized growth (locus YIL066C, strain RNR3, active compounds read low): 0.987
- normalized growth (locus YIL073C, strain SPO22, active compounds read low): 1.01
- normalized growth (locus YIL125W, strain kgd1, active compounds read low): 0.787 (active)
- normalized growth (locus YIR030C, strain dcg1, active compounds read low): 0.899 (active)
- normalized growth (locus YJL092W, strain hpr5, active compounds read low): 1.01
- normalized growth (locus YJL095W, strain BCK1 (second series), active compounds read low): 1.01
- normalized growth (locus YJL095W, strain BCK1, active compounds read low): 1.01 and 0.968
- normalized growth (locus YJL115W, strain asf1, active compounds read low): 1.02
- normalized growth (locus YJL129C, strain trk1, active compounds read low): 1.03
- normalized growth (locus YJL134W, strain LCB3, active compounds read low): 0.969
- normalized growth (locus YJL154C, strain vps35, active compounds read low): 1.01
- normalized growth (locus YJL164C, strain tpk1, active compounds read low): 1.02
- normalized growth (locus YJL166W, strain qcr8, active compounds read low): 1.03
- normalized growth (locus YJL168C, strain set2, active compounds read low): 0.915 (active)
- normalized growth (locus YJL187C, strain SWE1 (second series), active compounds read low): 0.988
- normalized growth (locus YJL187C, strain SWE1, active compounds read low): 1.02
- normalized growth (locus YJR043C, strain POL32, active compounds read low): 0.939
- normalized growth (locus YJR066W, strain TOR1, active compounds read low): 0.935

From PubChem BioAssay AID1159580 (chemical genetic matrix, 2015)
